# Tested on: CAMK1B
# Details: concentration: 1 μM, replicates: in singlicate; n = 1
# 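Note: KINOMEscan kinase panel screen.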
row,Structure (SMILES),%Inh [%]
1,Cc1ccc(NC(=O)Nc2ccc(Cl)c(C(F)(F)F)c2)cc1-c1ccc(C(=O)Nc2ccncc2)cc1 [GSK1398470],2
2,FC(F)(F)c1ccccc1-c1cc(-c2c[nH]nc2-c2ccccn2)ccn1 [GW679396],29
3,COC(=O)c1cccc(NC(=O)NC2CCN(c3ccnc(Nc4ccc(F)cc4)n3)C2)c1 (centres unmarked) [GSK1379725],16
4,Fc1ccc(-c2nn3cccc(F)c3c2-c2ccncc2)cc1 [GW475620],39
5,Cc1ccc(NC(=O)Nc2ccc(Cl)cc2)cc1-c1ccc(C(=O)Nc2ccncc2)cc1 [GSK1398472],34
6,COC(=O)C(Cc1ccccc1)NC(=O)NC1CCN(c2ccnc(Nc3ccc(F)cc3)n2)C1 (centres unmarked) [GSK1379714],34
7,COc1ccc(Nc2nccc(NCCNC(=O)Nc3cc(C)ccc3C)n2)cc1 [GSK1379899],4
8,Fc1ccc(-c2nc3n(c2-c2ccncc2)CCS3)cc1 [GI98581],31
9,CC(=O)c1cccc(NC(=O)NC2CCN(c3ccnc(Nc4ccc(F)cc4)n3)C2)c1 (centres unmarked) [GSK1379710],39
10,Cc1ccc(-c2nc(Nc3ccncc3)c3ccccc3n2)s1 [GSK189015],27
11,O=c1cc(N2CCOCC2)nc2n(Cc3cccc(Cl)c3Cl)c3ccccc3n12 [GSK2299009],34
12,Cc1ccccc1Cn1ccn2c(=O)cc(N3CCOCC3)nc12 [GSK2269905],0
13,O=C(Nc1n[nH]c2nc(-c3cccs3)c(Br)cc12)C1CCCC1 [SB-743341],0
14,Cn1cncc1-c1cc2c(Nc3ccc(OCc4ccccc4)cc3)ncnc2cn1 [GW281179],25
15,CNc1nc(-c2ccc3c(N)n[nH]c3c2)cc(N2C[C@@H](C(=O)NC3CCCCC3)OC[C@H]2C)n1 [GSK2375584],0
16,COc1cccc(C2=C(Nc3cc(Cl)c(O)c(Cl)c3)C(=O)NC2=O)c1 [SB-390767],0
17,Cn1cnc2c(N)ncnc21 [SKF-97623],41
18,O=c1cc(N2CCOCC2)nc2n(Cc3ccccc3F)ccn12 [GSK2297428],0
19,COc1ccc(-c2coc3ccc(-c4nnc(C)o4)cc23)cc1,0

row,Structure (SMILES),%Inh [%]
1,Cc1ccccc1-c1cc(-c2c[nH]nc2-c2ccccn2)ccn1 [GW680061],0
2,Nc1cccc(-c2ccc3c(N)n[nH]c3c2)n1 [GSK2192730],0
3,CNC(=O)c1ccc(C)c(-n2c(C)cc(OCc3ccc(F)cc3F)c(Br)c2=O)c1,0
4,O=C(Nc1n[nH]c2nc(-c3ccco3)c(Br)cc12)C1CCN(Cc2ccccc2)C1.O=C(O)[C@H](O)[C@@H](O)C(=O)O (centres unmarked) [SB-742034],0
5,NS(=O)(=O)c1cccc(N/C=C2\C(=O)Nc3ccc(S(=O)(=O)Cc4c(Cl)cccc4Cl)cc32)c1 [GSK398099],23
6,c1ccc(-c2ccnc3[nH]ccc23)cc1 [SB-693578],11
7,CNc1nc(-c2ccc3c(N)n[nH]c3c2)cc(N2C[C@@H](C(=O)Nc3ccccc3)CC[C@H]2C)n1 [GSK2298859],6
8,COC(=O)c1cccc(NC(=O)NC2CCN(c3ccnc(Nc4ccc(OC)cc4)n3)C2)c1 (centres unmarked) [GSK1379746],4
9,COc1ccc(Nc2nccc(-c3ccc(NC(=O)c4cc5cc(F)ccc5[nH]4)cc3)n2)cc1 [GSK1229496],26
10,Cl.Cl.Cl.N#Cc1ccc(CCNc2nccc(-c3cccc(CN4CCNCC4)c3)n2)cc1 [GSK2137462],0
11,O=C(Nc1n[nH]c2cc(-c3ccsc3)ccc12)C1CC1 [SB-732932],2
12,COc1ccc(Nc2nccc(N3CCC(NC(=O)c4cc5ccccc5s4)C3)n2)cc1 (centres unmarked) [GSK1379738],0
13,COc1ccc2cc(-c3nc(-c4ccccc4C(C)C)[nH]c3-c3ccncc3)ccc2c1 [SB-660566],31
14,CC[C@@H]1CO[C@H](C(=O)Nc2ccccc2)CN1c1cc(-c2ccc3c(N)n[nH]c3c2)nc(NC)n1 [GSK2376236],29
15,Cc1ccc(NC(=O)c2ccc(Cl)cc2)cc1-c1ccc(C(=O)Nc2ccncc2)cc1 [GSK1398467],4
16,COc1cccc(NC(=O)Nc2ccc(C)c(-c3ccc(C(=O)Nc4ccncc4)cc3)c2)c1 [GSK1398474],0
17,COc1ccc(CSc2nnc(-c3ccc4c(c3)CCO4)o2)cc1,0
18,Cc1cccc2c(-c3ccncn3)c(-c3ccc(F)cc3)nn12 [GW515532],9

# Tested on: CAMK1D
# Details: concentration: 1 μM, replicates: in singlicate; n = 1
row,Structure (SMILES),%Inh [%]
1,Cc1ccc(NC(=O)Nc2ccc(Cl)c(C(F)(F)F)c2)cc1-c1ccc(C(=O)Nc2ccncc2)cc1 [GSK1398470],15
2,FC(F)(F)c1ccccc1-c1cc(-c2c[nH]nc2-c2ccccn2)ccn1 [GW679396],12
3,COC(=O)c1cccc(NC(=O)NC2CCN(c3ccnc(Nc4ccc(F)cc4)n3)C2)c1 (centres unmarked) [GSK1379725],0
4,Fc1ccc(-c2nn3cccc(F)c3c2-c2ccncc2)cc1 [GW475620],10
5,Cc1ccc(NC(=O)Nc2ccc(Cl)cc2)cc1-c1ccc(C(=O)Nc2ccncc2)cc1 [GSK1398472],13
6,COC(=O)C(Cc1ccccc1)NC(=O)NC1CCN(c2ccnc(Nc3ccc(F)cc3)n2)C1 (centres unmarked) [GSK1379714],4
7,COc1ccc(Nc2nccc(NCCNC(=O)Nc3cc(C)ccc3C)n2)cc1 [GSK1379899],0
8,Fc1ccc(-c2nc3n(c2-c2ccncc2)CCS3)cc1 [GI98581],1
9,CC(=O)c1cccc(NC(=O)NC2CCN(c3ccnc(Nc4ccc(F)cc4)n3)C2)c1 (centres unmarked) [GSK1379710],16
10,Cc1ccc(-c2nc(Nc3ccncc3)c3ccccc3n2)s1 [GSK189015],12
11,O=c1cc(N2CCOCC2)nc2n(Cc3cccc(Cl)c3Cl)c3ccccc3n12 [GSK2299009],36
12,Cc1ccccc1Cn1ccn2c(=O)cc(N3CCOCC3)nc12 [GSK2269905],0
13,O=C(Nc1n[nH]c2nc(-c3cccs3)c(Br)cc12)C1CCCC1 [SB-743341],16
14,Cn1cncc1-c1cc2c(Nc3ccc(OCc4ccccc4)cc3)ncnc2cn1 [GW281179],14
15,CNc1nc(-c2ccc3c(N)n[nH]c3c2)cc(N2C[C@@H](C(=O)NC3CCCCC3)OC[C@H]2C)n1 [GSK2375584],20
16,COc1cccc(C2=C(Nc3cc(Cl)c(O)c(Cl)c3)C(=O)NC2=O)c1 [SB-390767],16
17,Cn1cnc2c(N)ncnc21 [SKF-97623],0
18,O=c1cc(N2CCOCC2)nc2n(Cc3ccccc3F)ccn12 [GSK2297428],16
19,COc1ccc(-c2coc3ccc(-c4nnc(C)o4)cc23)cc1,13

row,Structure (SMILES),%Inh [%]
1,Cc1ccccc1-c1cc(-c2c[nH]nc2-c2ccccn2)ccn1 [GW680061],16
2,Nc1cccc(-c2ccc3c(N)n[nH]c3c2)n1 [GSK2192730],30
3,CNC(=O)c1ccc(C)c(-n2c(C)cc(OCc3ccc(F)cc3F)c(Br)c2=O)c1,0
4,O=C(Nc1n[nH]c2nc(-c3ccco3)c(Br)cc12)C1CCN(Cc2ccccc2)C1.O=C(O)[C@H](O)[C@@H](O)C(=O)O (centres unmarked) [SB-742034],22
5,NS(=O)(=O)c1cccc(N/C=C2\C(=O)Nc3ccc(S(=O)(=O)Cc4c(Cl)cccc4Cl)cc32)c1 [GSK398099],17
6,c1ccc(-c2ccnc3[nH]ccc23)cc1 [SB-693578],9
7,CNc1nc(-c2ccc3c(N)n[nH]c3c2)cc(N2C[C@@H](C(=O)Nc3ccccc3)CC[C@H]2C)n1 [GSK2298859],25
8,COC(=O)c1cccc(NC(=O)NC2CCN(c3ccnc(Nc4ccc(OC)cc4)n3)C2)c1 (centres unmarked) [GSK1379746],3
9,COc1ccc(Nc2nccc(-c3ccc(NC(=O)c4cc5cc(F)ccc5[nH]4)cc3)n2)cc1 [GSK1229496],0
10,Cl.Cl.Cl.N#Cc1ccc(CCNc2nccc(-c3cccc(CN4CCNCC4)c3)n2)cc1 [GSK2137462],29
11,O=C(Nc1n[nH]c2cc(-c3ccsc3)ccc12)C1CC1 [SB-732932],0
12,COc1ccc(Nc2nccc(N3CCC(NC(=O)c4cc5ccccc5s4)C3)n2)cc1 (centres unmarked) [GSK1379738],5
13,COc1ccc2cc(-c3nc(-c4ccccc4C(C)C)[nH]c3-c3ccncc3)ccc2c1 [SB-660566],7
14,CC[C@@H]1CO[C@H](C(=O)Nc2ccccc2)CN1c1cc(-c2ccc3c(N)n[nH]c3c2)nc(NC)n1 [GSK2376236],19
15,Cc1ccc(NC(=O)c2ccc(Cl)cc2)cc1-c1ccc(C(=O)Nc2ccncc2)cc1 [GSK1398467],0
16,COc1cccc(NC(=O)Nc2ccc(C)c(-c3ccc(C(=O)Nc4ccncc4)cc3)c2)c1 [GSK1398474],25
17,COc1ccc(CSc2nnc(-c3ccc4c(c3)CCO4)o2)cc1,0
18,Cc1cccc2c(-c3ccncn3)c(-c3ccc(F)cc3)nn12 [GW515532],0
